Screening data from PubChem BioAssay.
M4 ag = human M4 muscarinic receptor agonists, primary screen, CHO-K1 cells, Fluo-8 calcium fluorescence. Muscarinic acetylcholine receptor M4 (Homo sapiens), P08173. actives 0.14% (n = 360,000). activation, % at 3 µM. AID 624127, 2012. CHO-K1 hM4/Gqi5; vehicle 0%, full acetylcholine response 100%;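 active = activation above the run mean over all test wells plus 3 SD, cut at about 32% in these data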;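 also: peak over basal fluorescence ratio per well then scaled between controls; 0% = DMSO wells and 100% = acetylcholine at EC100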
M4 antag = human M4 muscarinic receptor antagonists, primary screen, CHO cells, Fluo-8 calcium fluorescence. Muscarinic acetylcholine receptor M4 (Homo sapiens), P08173. CHO-hM4 cells, ACh EC80. inhibition, % at 3 µM. actives 0.73% (n = 360,000). AID 624125, 2012;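 active = inhibition above its plate's cutoff, the mean inhibition of sample wells plus 3 SD, cut at about 27% in these data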;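 also: 0% = acetylcholine EC80 with DMSO and 100% = DMSO without agonist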
M1 PAM = human M1 muscarinic receptor positive allosteric modulators, primary screen, CHO-K1 cells, Fluo-8 calcium fluorescence, 1536-well; Muscarinic acetylcholine receptor M1 (Homo sapiens), P11229; CHO-K1 hM1, ACh EC20; 0% = ACh EC20, 100% = maximal ACh; activation, % at 3 µM; actives 0.088% (n = 360,000); in the data active = activation above about 19%, passing the limit was not always enough
Target sequence (P11229 whole entry, looked up): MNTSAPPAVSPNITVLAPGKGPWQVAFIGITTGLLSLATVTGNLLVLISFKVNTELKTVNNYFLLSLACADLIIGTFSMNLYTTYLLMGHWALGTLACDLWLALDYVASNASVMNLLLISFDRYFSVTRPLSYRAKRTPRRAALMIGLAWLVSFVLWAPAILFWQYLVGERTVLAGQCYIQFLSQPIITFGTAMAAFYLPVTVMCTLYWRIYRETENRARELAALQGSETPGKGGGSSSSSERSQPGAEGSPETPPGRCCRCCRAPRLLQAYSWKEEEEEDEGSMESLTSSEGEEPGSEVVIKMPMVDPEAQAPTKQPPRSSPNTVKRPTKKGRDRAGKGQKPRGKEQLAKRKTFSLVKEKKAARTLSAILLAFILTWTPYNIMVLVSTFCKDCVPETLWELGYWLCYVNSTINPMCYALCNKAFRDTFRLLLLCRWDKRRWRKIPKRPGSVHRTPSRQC
CHRM4 PAM = human M4 muscarinic receptor positive allosteric modulators, primary screen, CHO-K1 cells, Fluo-8 calcium fluorescence. Muscarinic acetylcholine receptor M4 (Homo sapiens), P08173. CHO-K1 hM4/Gqi5, ACh EC20; 0% = ACh EC20, 100% = maximal ACh. activation, % at 3 µM. actives 0.4% (n = 360,000). AID 624126, 2012;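 active = activation above its plate's cutoff, the mean activation of sample wells plus 3 SD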
M1 ag = human M1 muscarinic receptor agonists, primary screen, Fluo-8 calcium fluorescence, CHO-K1 cells, HTS | CHO-K1 hM1, agonist mode; 0% DMSO, 100% acetylcholine EC100 | actives 0.33% (n = 360,000) | Muscarinic acetylcholine receptor M1 (Homo sapiens), P11229 | activation, % at 3 µM;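 active = activation above the run's mean compound activation plus 3 SD, cut at about 16% in these data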;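 also: peak over basal fluorescence ratio within a 140 s kinetic read after compound addition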
CHRM1 antagonist = human M1 muscarinic receptor antagonists, primary screen, CHO-K1 cells, Fluo-8 calcium fluorescence, 1536-well; Muscarinic acetylcholine receptor M1 (Homo sapiens), P11229; CHO-K1 hM1, ACh EC80 antagonist; inhibition, % at 3 µM; actives 1.3% (n = 360,000); AID 588852, 2011;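 active = percent inhibition above its own plate's cutoff, namely the mean of that plate's compound wells plus 3 SD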;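 also: peak over basal fluorescence ratio during 140 s after agonist addition; 0% = ACh EC80 plus DMSO and 100% = DMSO alone without agonist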
* hit, by the source's call; . = no result given; ! = not confirmed by another sample. Compounds with a hit are over-represented: about 2.2% of the library has one in this group of screens.

SMILES | M4 ag | M4 antag | M1 PAM | CHRM4 PAM | M1 ag | CHRM1 antagonist
CC(C)Nc1ccc(Nc2ccccc2)cc1 | -0.7 | 22.8 | -24.7 | -11.1 | -8.0 | 53.3*
COc1cc2c(cc1OC)CC[N+](C)=C2 | 0.8 | -11.9 | 10.0 | 5.4 | -1.0 | -18.5
COC(=O)C1=C(C(=O)OC)C2OC1c1cc3ccccc3cc12 | 14.2 | 96.4* | -0.7 | -10.1 | -1.8 | 7.3
N[C@@H](Cc1ccccc1)C(=O)N1C[C@H]2C[C@@H](C1)c1cccc(=O)n1C2 | -0.3 | 91.7* | 5.8 | -16.2 | -0.4 | -7.9
Cc1ccc(C2NC(=S)NC(c3ccc(C)cc3)C23C(=O)NC(=O)NC3=O)cc1 (stereo not drawn) | -0.8 | 3.0 | 10.8 | 3.9 | -2.9 | -1.7
C=CCn1c(O)c(C(CC)=Nc2cc(OC)ccc2OC)c(=O)[nH]c1=O | 0.4 | -2.9 | 3.9 | 17.6 | -2.4 | 5.5
Oc1cc(Cl)c(Cl)c(Cl)c1 | 17.9 | -1.0 | -20.3 | -4.5 | 1.4 | 23.1*
Clc1ccc(OCC#CCN2CCCC2)cc1 | 2.1 | 2.5 | -29.2 | -21.7 | -15.2 | 32.3*
CC/C(=N\Nc1cccc2ccccc12)c1c(O)[nH]c(=O)[nH]c1=O | 1.4 | -4.3 | 4.8 | 4.1 | -2.3 | -7.6
COc1ccc(C(=O)C2CCCN(Cc3ccon3)C2)c(OC)c1 (stereo not drawn) | 1.7 | 8.4 | 1.0 | -4.7 | -7.7 | -1.8
O=[N+]([O-])c1ccc(N2CCCCC2)c2ncccc12 | -0.4 | 2.5 | -0.2 | 0.6 | -12.9 | -4.1
C[C@H]1O[C@@H](OC2CC[C@]3(C=O)[C@H]4CC[C@]5(C)[C@@H](C6=CC(=O)OC6)CC[C@]5(O)[C@@H]4CC[C@]3(O)C2)CC2OC(C)(C)OC21 (stereo partly drawn) | 0.2 | -4.3 | 11.9 | -1.0 | -3.7 | -25.2
CN1C2CCC1CC(OC(=O)c1ccc(Cl)cc1)(C(=O)O)C2 (stereo not drawn) | 1.1 | 16.0 | 11.2 | 28.8* | -3.4 | -17.0
CC(C)C[C@H]1COc2cccc(N3CCN(C)CC3)c2S(=O)(=O)N1 | 0.5 | -16.0 | . | 5.2 | . | .
CCN1C(=O)NC(=O)/C(=C\c2cn(CC(=O)N3CCCC3)c3ccccc23)C1=O | 2.0 | -3.4 | 6.2 | 1.2 | -4.3 | -8.1
CCC(CO)(C(=O)OC1C[N+]2(C)CCC1CC2)c1ccccc1 (stereo not drawn) | -0.6 | 98.5* | -33.3 | -25.3 | -13.6 | 99.2*
O=C(NCC1=C(c2ccc3ccccc3c2)C[C@@H]2CC[C@H]1N2Cc1ccco1)c1ccc([N+](=O)[O-])cc1 | 9.4 | 4.5 | -28.9 | -13.8 | -7.8 | 43.2*
O=[N+]([O-])c1cccc(CN2CCN(Cc3ccc(Br)cc3)CC2)c1 | 0.3 | 9.1 | -28.9 | -16.5 | -11.8 | 27.2*
COC(=O)NC(=C(Cl)Cl)P(=O)(c1ccccc1)c1ccccc1 | 0.5 | 2.6 | 6.9 | 31.4* | -0.7 | -7.3
CCOc1ccc(C(=O)OC2CC3CCC(C2)N3C)cc1 (stereo not drawn) | 0.8 | 3.7 | -15.5 | -0.9 | -11.6 | 5.3
CC12CCC(=O)C=C1CCC1C2CCC2(C)C(O)(C(=O)CO)CCC12O (stereo not drawn) | 1.8 | 1.2 | -8.4 | -1.6 | -2.3 | 18.1
O=C1C2CCN(CC2)[C@@H]1Cc1ccc2ccccc2c1O | 2.2 | 47.4* | -17.0 | -23.0 | -2.5 | 40.1*
O=C(NC1CN2CCC1CC2)c1ccc(-c2ccc([N+](=O)[O-])cc2)o1 (stereo not drawn) | 0.4 | 7.6 | -2.8 | 14.6 | -13.9 | 3.8
COC(=O)C1=CO[C@@H](C)[C@@H]2CN3CC[C@]4(C(=O)Nc5ccccc54)[C@@H]3C[C@H]12 | 0.3 | -0.4 | 4.8 | 1.6 | 0.0 | -2.5
CC1(C)CN=C(Nc2ccc(F)c(Cl)c2)S1 | 35.1* | 4.4 | 0.7 | 8.6 | 12.5 | -9.9
